Bioassay records from PubChem.
AHR activator = AHR activators, primary screen, cell-based, luminescence, luciferase reporter, human. AID 2796, 2010. 320,000 compounds, 2.5% hits. Aryl hydrocarbon receptor (Homo sapiens), P35869. activation, % at 5 µM. AHR-responsive luciferase reporter cells; in the data active means activation above about 47%;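 further: 0% = vehicle wells and 100% = reference agonist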
Target sequence (P35869 whole entry, looked up): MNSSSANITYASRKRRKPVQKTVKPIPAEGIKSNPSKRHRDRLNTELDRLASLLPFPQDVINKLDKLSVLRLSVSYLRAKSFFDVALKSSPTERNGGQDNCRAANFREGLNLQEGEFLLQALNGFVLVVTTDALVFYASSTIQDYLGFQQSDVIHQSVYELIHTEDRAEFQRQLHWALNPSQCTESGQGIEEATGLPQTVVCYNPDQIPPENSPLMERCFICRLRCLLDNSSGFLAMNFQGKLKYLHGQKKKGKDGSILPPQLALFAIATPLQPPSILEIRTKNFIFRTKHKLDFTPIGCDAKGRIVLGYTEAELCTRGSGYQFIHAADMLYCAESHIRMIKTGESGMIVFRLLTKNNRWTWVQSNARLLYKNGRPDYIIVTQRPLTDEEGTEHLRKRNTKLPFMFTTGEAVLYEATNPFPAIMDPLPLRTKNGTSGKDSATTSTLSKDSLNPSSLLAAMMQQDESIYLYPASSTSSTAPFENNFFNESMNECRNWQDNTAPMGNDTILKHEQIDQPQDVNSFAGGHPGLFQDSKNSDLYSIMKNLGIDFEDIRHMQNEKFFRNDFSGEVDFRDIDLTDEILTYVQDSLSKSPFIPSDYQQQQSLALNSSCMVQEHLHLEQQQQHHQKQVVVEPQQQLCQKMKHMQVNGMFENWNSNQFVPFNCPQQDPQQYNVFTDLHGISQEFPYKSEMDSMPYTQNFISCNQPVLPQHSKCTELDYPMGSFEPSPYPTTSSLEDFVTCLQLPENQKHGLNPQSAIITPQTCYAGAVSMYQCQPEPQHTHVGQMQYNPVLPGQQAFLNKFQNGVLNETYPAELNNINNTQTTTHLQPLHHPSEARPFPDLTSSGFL
NR3A LBD binder = binders of NR3A ligand-binding domain, primary screen, biophysical, differential scanning fluorimetry, uHTS. AID 1259313, 2017. 340,000 compounds, 2.5% hits. NR3A LBD differential scanning fluorimetry, Tm shift; 0% = protein alone, 100% = glycine-bound protein. Tm shift relative to glycine control, % at 25 µM. Glutamate receptor ionotropic, NMDA 3A (GRIN3A) ligand-binding domain;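 active means melting temperature shift of at least 10% of the positive control shift, at one fixed dose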
Mot1-301 SUMO = yeast Mot1-301 growth rescue at high temperature, primary screen, SUMOylation pathway inhibitor project, S. cerevisiae, ATP luminescence, 38.5C; growth rescue, % at 18.8 µM; 320,000 compounds, 1% hits; S. cerevisiae Mot1-301 growth rescue; percent above DMSO median, 100 means doubled; AID 2716, 2010;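 active means every valid replicate shows activation above 250% relative to neutral control wells; inactive means the rest, any valid replicate at or below 250%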;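 further: OY570 slx delta 5 strain wells were the positive control but not used for scaling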
Cardio protect = cardioprotection against H2O2-induced cell death, primary screen, uHTS, H9c2 cells, ATPLite luminescence; H9c2 cardiomyocytes, H2O2 injury protection, 2 h; protection from H2O2 cell death, % at 20 µM; 360,000 compounds, 0.63% hits; AID 588492, 2011;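 active means compounds giving at least 50% protection of heart cells from peroxide-induced death in the single-dose screen, raw or plate-pattern-corrected value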;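 further: 0% = DMSO wells with peroxide and 100% = DMSO wells without peroxide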
AI-2 QS mod = Vibrio harveyi AI-2 quorum sensing modulators, primary screen, JMH597 strain, luminescence/OD600 ratio; Vibrio harveyi JMH597 AI-2 luminescence/OD600 ratio, 9 h; active compounds read low; strain lacks LuxN and CqsS sensors; 0 = neutral-control median; activity change, % at 7.5 µM; 300,000 compounds, 0.4% hits; AID 2094, 2009; in the data active means activity change below about -75%, passing the limit was not always enough;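 further: luminescence divided by OD600 gain over 9 h not by final OD600 alone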
NTR1 ag = agonists of human NTR1, primary screen, imaging, U2OS cells, beta-arrestin-GFP, high content; Neurotensin receptor type 1 (Homo sapiens), P30989; NTR1-U2OS beta-arrestin-GFP spot imaging, agonist mode; activation, % at 20 µM; 330,000 compounds, 0.17% hits;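 active means activation at or above 40% of the spot to cytoplasm intensity ratio, with at least 20 cells analyzed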;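 further: 0% = DMSO without peptide and 100% = 100 nM NTR1 peptide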
JMH597 growth rt = Vibrio harveyi growth inhibition, confirmation, counter-screen for AI-2 quorum sensing project, JMH597 strain, OD600 absorbance. shares compounds with AI-2 QS mod. 9 h; lacks LuxN and CqsS sensors. growth inhibition, % at 7.5 µM. 750 compounds, 1% hits;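 active means every replicate shows growth inhibition above 50%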
BB721 lum counter = luminescence inhibition in constitutive-on V. harveyi, confirmation, counter-screen for LuxS inhibitor project, strain BB721, luminescence readout; shares compounds with AI-2 QS mod; Vibrio harveyi BB721 luminescence, 9 h; inhibition, % at 7.5 µM; 750 compounds, 95% hits; AID 2727, 2010;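 active means inhibition above about 80% in every replicate, not just on average, limit read from the data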
BB721 growth = growth inhibition of V. harveyi BB721, confirmation, cytotoxicity control for AI-2 quorum sensing inhibitors, strain BB721, absorbance OD600. Vibrio harveyi BB721 growth, 9 h. 750 compounds, 3% hits. AID 2728, 2010. growth inhibition, % at 7.5 µM. shares compounds with AI-2 QS mod;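 active means every replicate shows growth inhibition above 50%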
AI-2 QS JMH597 = Vibrio harveyi AI-2 signaling luminescence modulation – JMH597 strain, confirmation. shares compounds with AI-2 QS mod. Vibrio harveyi JMH597 AI-2 quorum sensing luminescence, 9 h; luxN and CqsS knockout, AI-2 only. inhibition, % at 7.5 µM. 750 compounds, 97% hits. AID 2736, 2010;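 active means every replicate shows more than 75% inhibition of signal versus neutral control wells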
Yeast Mot1 SUMO = growth restoration of Mot1-301 yeast on galactose, dose response, SUMO pathway inhibitor project, whole organism, S. cerevisiae, ATP luminescence, cherry-picked samples. shares compounds with Mot1-301 SUMO. S. cerevisiae Mot1-301 galactose growth, 24 h; -100 = growth of slx-deleted rescue strain. growth activity, percent, % at 42 µM. 2,300 tested, under 10 active;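 active means Signal drops as the depositor expects, and the fitted half-maximal dose is no more than ten times the top valid tested dose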;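 further: more negative values mean stronger growth rescue toward the control strain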
* hit, by the source's call; . = no result shown; + = active, no number; [ ] = another dose, or the depositor's remark. Sampled rows, rich in hits. Any-hit rate of the full collection: about 6.2%.

SMILES | AHR activator | NR3A LBD binder | Mot1-301 SUMO | Cardio protect | AI-2 QS mod | NTR1 ag | Yeast Mot1 SUMO | others
O=C(CCCc1ccc(N(CCCl)CCCl)cc1)NCc1ccccc1 | . | . | . | -6.4 | . | . | .
Cc1ccc(-[n+]2c(Cc3nn(-c4ccccc4)c(C)[n+]3-c3ccc(C)cc3)nn(-c3ccccc3)c2C)cc1 | . | . | . | 4.3 | . | . | .
C=CCOC(=O)C1C(C(=O)O)C2(Cl)C(Cl)=C(Cl)C1(Cl)C2(Cl)Cl (stereo not given) | . | -5.9 | . | -1.0 | . | . | .
CC1CN=C(NCc2ccccc2)S1 (stereo not given) | 1.8 | -0.9 | 679.5* | 5.4 | 12.2 | -0.9 | 0.1
O=C(NC1CCCCC1)N1Cc2ccccc2-n2nncc2C1 | . | -1.1 | . | 0.3 | . | . | .
O=C(O)C1(c2ccc(Cl)cc2)CCC1 | -0.8 | -0.2 | . | -2.8 | 20.8 | 1.9 | .
C=CCC1(Cc2ccsc2)C(=O)NC(=O)NC1=O | . | -0.2 | . | 2.6 | . | . | .
COc1ccc(N/N=C/c2c(O)n(-c3cccc(C)c3)c(=O)[nH]c2=O)cc1 | -2.9 | 2.3 | 216.3 | -6.9 | 17.2 | 0.2 | .
CCC1(c2ccc(-c3ccccc3)cc2)C(=O)NC(=O)NC1=O | -1.3 | -1.3 | -25.1 | -1.8 | -90.1* | -0.5 | . | JMH597 growth rt=26.2;BB721 lum counter=97.8*;BB721 growth=40.3;AI-2 QS JMH597=98.3*
C[n+]1c(-c2ccccc2)cc(CCCCc2cc(-c3ccccc3)[n+](C)c(-c3ccccc3)c2)cc1-c1ccccc1 | -2.0 | -2.4 | 368.5* | -22.7 | 13.0 | -1.7 | -0.6
CN1C(=O)C(=Cc2cn(CC(=O)N3CCCC3)c3ccccc23)C(=O)N(C)C1=O | -4.6 | 0.8 | + | 6.3 | 8.6 | 5.0 | 0.5
CC(=O)C1(c2ccccc2)CCNCC1 | -0.8 | 0.8 | 706.2* | 3.8 | 36.9 | 1.3 | 0.4[21 µM]
OCC1CN1C1CCCCC1 (stereo not given) | . | 1.8 | . | 1.0 | . | . | .
Cc1cc(C)n(CCOC(=O)C2C(C=C(Cl)Cl)C2(C)C)n1 (stereo not given) | 4.2 | 6.8 | 905.5* | -10.6 | 18.5 | 0.3 | 0.4
COC(=O)C1CN(C#N)N(c2ccc(Cl)cc2)C12c1ccccc1-c1ccccc12 (stereo not given) | 7.0 | 3.1 | 792.2* | -17.6 | -0.8 | 7.8 | -1.6
CC12C=CC(=O)C=C1CCC1C2C(O)CC2(C)C1CCC2(C)O (stereo not given) | . | 0.6 | . | -0.8 | . | . | .
O=C1NCN(c2ccccc2)C12CCN(C(c1cccc3ccccc13)c1nnnn1C1CCCC1)CC2 (stereo not given) | . | . | . | -7.7 | . | . | .
CCN1C[C@]2(C)CC[C@H](O)[C@]34C1[C@H](C[C@H]23)[C@@]1(O)C[C@H](OC)[C@H]2C[C@@H]4[C@@H]1C2O (stereo not given in full) | -3.0 | 3.1 | 9.6 | 11.2 | . | -1.7 | .
CS(=O)(=O)N1Cc2ccccc2-n2nncc2C1 | . | -2.6 | . | 11.5 | . | . | .
O=C(O)C1C(C(=O)O)C2(Cl)C(Cl)=C(Cl)C1(Cl)C2(Cl)Cl (stereo not given) | -1.7 | 0.1 | 400.4* | 1.2 | . | 4.6 | 0.7
CCN(CCCl)c1cc(CN(C)C)cc(NC(=O)c2ccc(C(=O)Nc3cc(CN(C)C)cc(N(CC)CCCl)c3)cc2)c1 | . | -1.7 | . | -14.7 | . | . | .
O=C(O)c1ccc([N+](=O)[O-])c([N+](=O)[O-])c1 | . | 0.2 | . | 3.8 | . | . | .
COc1ccccc1-n1c(O)c(/C=C2\C=Nc3ccccc32)c(=O)[nH]c1=O | 27.4 | -1.6 | 561.5* | 21.4 | 10.7 | 3.3 | 0.3
O=C(O)c1cc(Oc2ccc(C(F)(F)F)cc2Cl)ccc1[N+](=O)[O-] | -3.7 | 4.5 | 513.6* | 17.5 | 20.7 | 1.7 | 0.2
Cc1cccc(N/N=C/c2c(O)[nH]c(=S)[nH]c2=O)c1 | 3.9 | 1.1 | 376.3* | -1.1 | 3.9 | 0.4 | 0.1
SMILES | AHR activator | NR3A LBD binder | Mot1-301 SUMO | Cardio protect | AI-2 QS mod | NTR1 ag | Yeast Mot1 SUMO | others
Cn1cc(C(=O)Cc2ccccc2)c2ccccc21 | -4.1 | 1.9 | 671.3* | 6.3 | 17.1 | 0.2 | 0.6
Cc1ccc(O)c(C)c1 | -3.2 | 0.1 | 388.9* | -4.1 | . | -2.0 | 1.2
OC[C@@H](O)CCl | -4.2 | . | 360.1* | . | 8.6 | -0.8 | 0.3
O=C1NC(=O)C(CCc2ccncc2)(c2ccccc2)C(=O)N1 | 1.9 | -0.6 | -8.7 | -1.6 | 8.9 | -0.4 | .
C(#CCN1CCCCC1)CN1CCCCC1 | . | . | . | 0.2 | . | . | .
C=C1C2C[C@@]3([C@@H]1O)[C@@H](C[C@@H]2O)[C@@]12C4[C@@H]3C[C@@H]1[C@@](C)(CC[C@@H]2O)CN4CC | -0.8 | 0.6 | 405.1* | 7.0 | . | 2.1 | 0.5
CN1C(=O)C(=Cc2cn(CC(=O)N3CCCCC3)c3ccccc23)C(=O)N(C)C1=O | 2.3 | 3.9 | 6.3 | 9.3 | 8.8 | 1.4 | .
CC1(C)C(C(=O)N2CCN(c3ccc(Cl)cc3)CC2)C1(C)C | 1.6 | 1.2 | -8.8 | -2.6 | 31.4 | 2.0 | .
O=C(c1ccccc1)C(CN1CCCC1)c1ccccc1 (stereo not given) | -1.6 | 1.3 | 560.1* | -18.5 | 7.3 | . | -1.3
O=[N+]([O-])c1ccccc1CN1CC=C(c2ccc(F)cc2)CC1 | . | 0.6 | + | -8.4 | 3.9 | 0.5 | 0.8
COC(=O)c1cn(C(=O)c2cccc3ccccc23)c2ccccc12 | -0.1 | 1.5 | 490.0* | -3.6 | 4.9 | 1.6 | -0.6
